Over roughly 16,000 sequences, “rpm ratio (pull-down/input)” has its median near 0.94; the highest 2% begin near 1.7. What follows is part of a selection rich in the highest values, with near analogues and random picks from the rest.

This experiment concerns the target T1, MBP-FoxP1dN (Mus musculus, UniProt P58462 326-579).
T1 sequence: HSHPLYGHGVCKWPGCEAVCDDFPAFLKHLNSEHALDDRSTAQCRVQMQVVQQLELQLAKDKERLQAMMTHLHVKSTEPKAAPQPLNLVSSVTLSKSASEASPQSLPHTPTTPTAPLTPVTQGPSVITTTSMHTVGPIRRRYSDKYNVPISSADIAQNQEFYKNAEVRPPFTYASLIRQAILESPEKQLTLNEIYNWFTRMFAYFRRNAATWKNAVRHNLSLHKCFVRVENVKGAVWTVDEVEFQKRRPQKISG
The experiment is described as follows: PD-seq (MBP pull-down with sequencing); 20 mM Tris-HCl pH 7.5, 100 mM NaCl, 1.5 mM MgCl2, 0.4 uM protein, 0.1 uM dsDNA library, 30 min, room temperature, amylose pull-down; high values mean tight binding. To be noted: protein: recombinant; tags: His6-MBP; chain copies: 2; dsDNA, one strand shown. In outline:
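The N-terminus-lacking fragment of mouse FoxP3 or FoxP1 carried a His6-MBP tag and was expressed in E. coli. At 0.4 µM it was incubated with 0.1 µM Klenow-filled degenerate double-stranded DNA library for 30 min at room temperature in Tris pH 7.5 buffer with NaCl and MgCl2, and complexes were caught on amylose resin, washed three times, released with proteinase K, PCR-barcoded and Illumina-sequenced. Binding is reads-per-million enrichment of pull-down over input with replicates pooled.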
For the sequence “GATGATTGTTCTCCCAGCTGATGAATTGACGCGGTCGAGTAAACAAATTTTCCTAATCTTTCTGTTCAAGCGCCATCTAC”, the binding signal is 1.01 RPM ratio (pull-down/input).
On to “GATGATTGTTCTCCCAGCTGATGAATTGTATTTATCGAGTAAACAAATTTTCCTAATCTTTCTGTTCAAGCGCCATCTAC”, for which the binding signal was 2.72 RPM ratio (pull-down/input).
“GATGATTGTTCTCCCAGCTGATGAATTTCTCTATTCGAGTAAACAAATTTTCCTAATCTTTCTGTTCAAGCGCCATCTAC”: the binding signal was 0.936 RPM ratio (pull-down/input).
In the case of “GATGATTGTTCTCCCAGCTGATGAATTGGAATATTCGAGTAAACAAATTTTCCTAATCTTTCTGTTCAAGCGCCATCTAC”, the binding signal is 0.93 RPM ratio (pull-down/input).
With “GATGATTGTTCTCCCAGCTGATGAATTGATAAAATCGAGTAAACAAATTTTCCTAATCTTTCTGTTCAAGCGCCATCTAC” the figure was 1.14 RPM ratio (pull-down/input); with “GATGATTGTTCTCCCAGCTGATGAATTTCTTCTTTCGAGTAAACAAATTTTCCTAATCTTTCTGTTCAAGCGCCATCTAC”, 1.01 RPM ratio (pull-down/input); with “GATGATTGTTCTCCCAGCTGATGAATTGCTTTTTTCGAGTAAACAAATTTTCCTAATCTTTCTGTTCAAGCGCCATCTAC”, 1.45 RPM ratio (pull-down/input).
On to “GATGATTGTTCTCCCAGCTGATGAATTACAGTACTCGAGTAAACAAATTTTCCTAATCTTTCTGTTCAAGCGCCATCTAC”, for which the binding signal is 1.06 RPM ratio (pull-down/input).
In the case of “GATGATTGTTCTCCCAGCTGATGAATTATATGAGTCGAGTAAACAAATTTTCCTAATCTTTCTGTTCAAGCGCCATCTAC”, the binding signal is 0.962 RPM ratio (pull-down/input).
Regarding “GATGATTGTTCTCCCAGCTGATGAATTCTGTAAATCGAGTAAACAAATTTTCCTAATCTTTCTGTTCAAGCGCCATCTAC”, the binding signal is 1.18 RPM ratio (pull-down/input).
With “GATGATTGTTCTCCCAGCTGATGAATTCATCGGATCGAGTAAACAAATTTTCCTAATCTTTCTGTTCAAGCGCCATCTAC” the figure was 0.838 RPM ratio (pull-down/input).
“GATGATTGTTCTCCCAGCTGATGAATTAGGTGGGTCGAGTAAACAAATTTTCCTAATCTTTCTGTTCAAGCGCCATCTAC”: the binding signal was 0.78 RPM ratio (pull-down/input).
In the case of “GATGATTGTTCTCCCAGCTGATGAATTCCATAAGTCGAGTAAACAAATTTTCCTAATCTTTCTGTTCAAGCGCCATCTAC”, the binding signal is 0.896 RPM ratio (pull-down/input).
As for “GATGATTGTTCTCCCAGCTGATGAATTTGGTTGGTCGAGTAAACAAATTTTCCTAATCTTTCTGTTCAAGCGCCATCTAC”, the binding signal is 0.868 RPM ratio (pull-down/input).
With “GATGATTGTTCTCCCAGCTGATGAATTCTGTATTTCGAGTAAACAAATTTTCCTAATCTTTCTGTTCAAGCGCCATCTAC” the figure was 1.18 RPM ratio (pull-down/input); with “GATGATTGTTCTCCCAGCTGATGAATTATTCTAATCGAGTAAACAAATTTTCCTAATCTTTCTGTTCAAGCGCCATCTAC”, 1.2 RPM ratio (pull-down/input).
For the sequence “GATGATTGTTCTCCCAGCTGATGAATTTCGTGTTTCGAGTAAACAAATTTTCCTAATCTTTCTGTTCAAGCGCCATCTAC”, the binding signal was 1.02 RPM ratio (pull-down/input).
On to “GATGATTGTTCTCCCAGCTGATGAATTGTTATTCTCGAGTAAACAAATTTTCCTAATCTTTCTGTTCAAGCGCCATCTAC”, for which the binding signal was 2.03 RPM ratio (pull-down/input).
In the case of “GATGATTGTTCTCCCAGCTGATGAATTCGCCCGTTCGAGTAAACAAATTTTCCTAATCTTTCTGTTCAAGCGCCATCTAC”, the binding signal is 0.826 RPM ratio (pull-down/input).
Consider “GATGATTGTTCTCCCAGCTGATGAATTTTACATATCGAGTAAACAAATTTTCCTAATCTTTCTGTTCAAGCGCCATCTAC”, for which the binding signal is 0.97 RPM ratio (pull-down/input).
The same measure for “GATGATTGTTCTCCCAGCTGATGAATTCTATTGATCGAGTAAACAAATTTTCCTAATCTTTCTGTTCAAGCGCCATCTAC”: 2.09 RPM ratio (pull-down/input); for “GATGATTGTTCTCCCAGCTGATGAATTGTGATTATCGAGTAAACAAATTTTCCTAATCTTTCTGTTCAAGCGCCATCTAC”: 1.74 RPM ratio (pull-down/input).
As for “GATGATTGTTCTCCCAGCTGATGAATTTATGTTTTCGAGTAAACAAATTTTCCTAATCTTTCTGTTCAAGCGCCATCTAC”, the binding signal was 2.76 RPM ratio (pull-down/input).
The same measure for “GATGATTGTTCTCCCAGCTGATGAATTGCTGTTATCGAGTAAACAAATTTTCCTAATCTTTCTGTTCAAGCGCCATCTAC”: 1.85 RPM ratio (pull-down/input); for “GATGATTGTTCTCCCAGCTGATGAATTAAATCACTCGAGTAAACAAATTTTCCTAATCTTTCTGTTCAAGCGCCATCTAC”: 1.09 RPM ratio (pull-down/input); for “GATGATTGTTCTCCCAGCTGATGAATTTTGAGGGTCGAGTAAACAAATTTTCCTAATCTTTCTGTTCAAGCGCCATCTAC”: 0.774 RPM ratio (pull-down/input).
Regarding “GATGATTGTTCTCCCAGCTGATGAATTATGTTAATCGAGTAAACAAATTTTCCTAATCTTTCTGTTCAAGCGCCATCTAC”, the binding signal is 1.21 RPM ratio (pull-down/input).
Turning to “GATGATTGTTCTCCCAGCTGATGAATTAAACTCCTCGAGTAAACAAATTTTCCTAATCTTTCTGTTCAAGCGCCATCTAC”, the binding signal was 0.846 RPM ratio (pull-down/input).
For the sequence “GATGATTGTTCTCCCAGCTGATGAATTTATTACCTCGAGTAAACAAATTTTCCTAATCTTTCTGTTCAAGCGCCATCTAC”, the binding signal was 1.2 RPM ratio (pull-down/input).
On to “GATGATTGTTCTCCCAGCTGATGAATTAACAGACTCGAGTAAACAAATTTTCCTAATCTTTCTGTTCAAGCGCCATCTAC”, for which the binding signal is 0.866 RPM ratio (pull-down/input).
Take “GATGATTGTTCTCCCAGCTGATGAATTGAAACGCTCGAGTAAACAAATTTTCCTAATCTTTCTGTTCAAGCGCCATCTAC”: the binding signal was 0.86 RPM ratio (pull-down/input).

Source of the values: PMC12820563, “FoxP3 forms a head-to-head dimer in vivo and stabilizes its multimerization on adjacent microsatellites”.
